Test results from PubChem BioAssay AID1698 (The Scripps Research Institute Molecular Screening Center, 2009).
The other results are listed elsewhere or left out. Active and inactive are the calls of the source.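 Rule for the calls: active = activation above the solvent-only control wells' mean plus 3 SD (cut at about 11% in these data); inactive = the rest.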

molecular target: Neuropeptide Y receptor type 2 (Homo sapiens) (UniProt P49146); assay: human Y2 receptor agonism – cell-based, fluorescence, counter-screen for NPY-Y1 potentiator project (AID 1698); details: HEK293 Y2-CNGC, membrane potential fluorescence, agonist mode; at 3.6 µM; stronger effect = higher value;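 note: 0% = DMSO with isoproterenol and 100% = 40 nM NPY maximal response; agonism lowers cAMP so well fluorescence drops in active wells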
Sequence (P49146 whole entry, looked up): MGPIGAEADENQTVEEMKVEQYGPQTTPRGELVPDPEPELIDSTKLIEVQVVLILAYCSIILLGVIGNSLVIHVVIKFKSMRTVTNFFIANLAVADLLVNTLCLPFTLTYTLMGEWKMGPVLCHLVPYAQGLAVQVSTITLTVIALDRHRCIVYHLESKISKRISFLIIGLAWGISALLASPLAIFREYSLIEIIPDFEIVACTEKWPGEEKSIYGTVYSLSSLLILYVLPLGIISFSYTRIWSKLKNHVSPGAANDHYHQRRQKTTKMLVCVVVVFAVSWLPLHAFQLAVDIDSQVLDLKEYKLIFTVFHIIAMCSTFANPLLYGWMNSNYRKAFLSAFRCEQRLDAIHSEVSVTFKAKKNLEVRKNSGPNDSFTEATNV

Compound	activation
N#Cc1ccc(C(=O)Nc2nc(-c3cccs3)c(C(=O)C(F)(F)F)s2)cc1	0.24% (inactive)
CC(=O)c1ccc(NC(=O)C2CC(=O)Nc3nc4ccccc4n32)cc1 (stereo unspecified)	34.2% (active)
COCCn1nnnc1C(c1ccccc1Cl)N1CCN(c2ccccc2OC)CC1 (stereo unspecified)	6.66% (inactive)
CSc1nc(-c2ccco2)nn1C(=O)c1ccccc1Cl	26% (active)
Cc1cccc(OCC(O)CN2CCN(CCN3C(=O)c4cccc5cccc(c45)C3=O)CC2)c1C (stereo unspecified)	63% (active)
CCn1c2ccccc2c2cc(NC(=O)Nc3ccc([N+](=O)[O-])cc3C)ccc21	23.4% (active)
COC(=O)c1sc(-c2ccc(C(C)(C)C)cc2)cc1NC(=O)/C=C/C(=O)O	22.8% (active)
O=C(Nc1ccc2c(c1)CCC2)c1cccc(S(=O)(=O)Nc2ccccc2Cl)c1	10.3% (active)
COC(=O)c1ccc(NC(=O)CN(c2ccc(C)cc2)S(=O)(=O)c2c(C)n[nH]c2C)cc1	47% (active)
CC1=C/C(=N\OS(=O)(=O)c2ccccc2)C=CC1=O	26.8% (active)
O=C1/C(=C/c2coc3ccc(O)cc3c2=O)SC(=S)N1c1ccccc1	15.2% (active)
Cc1ccccc1NCC(=O)N/N=C\c1ccc([N+](=O)[O-])s1	39.5% (active)
CN1C(=O)c2ccccc2C(C(=O)NCCCN2CCCC2)C1c1c[nH]c2ccccc12 (stereo unspecified)	-0.28% (inactive)
O=C(c1cccs1)N1CCN(C(=O)N2CCOCC2)CC1	-9.63% (inactive)
O=[N+]([O-])c1cc(Cl)cc(/C=N/NC(=S)Nc2cc(S(=O)(=O)N3CCOCC3)ccc2Cl)c1O	63.2% (active)
O=C(Nc1ccccc1C(F)(F)F)c1cc(-c2ccc(O)cc2)on1	-2.58% (inactive)
